From PubChem BioAssay
A selection: hits, their analogues and other compounds. The true share with any hit is near 1.2%.
NOD2-RIPK2 inh – NOD2-RIPK2 protein interaction inhibition; O43353; CHO BLA complementation NOD2-RIPK2, CCF4 ratio; inhibition, % at 4.98 µM; hit rate 0.38% among 360,000; in the data active = inhibition above about 21%;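 also: 0% = vehicle only and 100% = reference blocker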
Target sequence (O43353 whole entry, looked up): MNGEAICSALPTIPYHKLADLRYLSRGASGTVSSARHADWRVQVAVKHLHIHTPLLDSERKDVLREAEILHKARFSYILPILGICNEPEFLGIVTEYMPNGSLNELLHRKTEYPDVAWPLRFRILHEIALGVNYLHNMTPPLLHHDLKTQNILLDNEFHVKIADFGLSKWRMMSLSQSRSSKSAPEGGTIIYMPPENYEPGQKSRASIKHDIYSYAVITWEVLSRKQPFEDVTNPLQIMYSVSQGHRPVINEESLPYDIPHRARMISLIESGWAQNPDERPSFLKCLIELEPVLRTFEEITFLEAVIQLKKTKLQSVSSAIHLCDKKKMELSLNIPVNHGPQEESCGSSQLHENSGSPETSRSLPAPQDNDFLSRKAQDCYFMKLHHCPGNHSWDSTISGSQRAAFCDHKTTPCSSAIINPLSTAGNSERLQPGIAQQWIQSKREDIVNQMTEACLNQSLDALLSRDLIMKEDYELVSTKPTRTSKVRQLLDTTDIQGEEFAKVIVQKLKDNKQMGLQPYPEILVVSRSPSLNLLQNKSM
TLR9-MyD88 inh – TLR9-MyD88 interaction inhibition. CHO BLA complementation TLR9-MyD88, CCF4 FRET ratio. AID 504734. hit rate 0.21% among 340,000. inhibition, % at 4.98 µM;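 active = inhibition above the mean over all tested compounds plus 3 SD, cut at about 21% in these data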;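 also: 0% = DMSO only wells and 100% = clavulanate BLA inhibitor control wells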
TLR4-MyD88 BLA – blocks binding of human TLR4 to MyD88 | O00206+Q99836 | HeLa CL3-4 TLR4/MyD88 BLA complementation, FRET ratio | inhibition, % at 8.4 µM | hit rate 0.18% among 200,000 | AID 861; in the data active = inhibition above about 25%;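 also: 0% = vehicle and 100% = reference inhibitor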
ABHD5 PLIN5 PPI – ABHD5-PLIN5 protein interaction inhibition. Split G. princeps luciferase complementation, luminescence, 4 h. inhibition, % at 4 µM. hit rate 0.78% among 360,000. AID 602281;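 active = inhibition above the mean inhibition across every tested compound plus 3 SD, cut at about 22% in these data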;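 also: 0% = DMSO only wells and the 100% control is not disclosed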
ABHD5-PLIN5 conf – confirmation of human ABHD5-PLIN5 interaction inhibitors; shares compounds with ABHD5 PLIN5 PPI; biochemical ABHD5-PLIN5 interaction, luminescence; inhibition, % at 4 µM; hit rate 67% among 2,200; AID 651612; in the data active = inhibition above about 23%;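 also: 0% = DMSO vehicle wells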
HNF4 counter – active in HNF4 split-luciferase counter-screen for ABHD5-PLIN5 inhibitors; shares compounds with ABHD5 PLIN5 PPI; HNF4 dimerization, luminescence, biochemical; inhibition, % at 4 µM; hit rate 77% among 2,200;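 active = mean inhibition across replicate wells exceeding the computed hit threshold, cut at about 13% in these data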;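 also: light from luciferase halves that rejoin when HNF4 fusion proteins dimerize; 0% = DMSO only wells and the 100% control is not given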
* hit, by the source's call; · = not tested or not shown.

SMILES	NOD2-RIPK2 inh	TLR9-MyD88 inh	TLR4-MyD88 BLA	ABHD5 PLIN5 PPI	ABHD5-PLIN5 conf	HNF4 counter
COc1cc(N=c2ssnc2Cl)cc(OC)c1OC	4	9	1	61*	68*	103*
COc1ccc(-n2nnnc2S(=O)(=O)Cc2ccc(C(=O)O)cc2)cc1	3	-6	-4	54*	79*	81*
O=C(/C=C/Sc1ccccc1)c1ccccc1	5	6	15	35*	61*	47*
CC(C)C(NC(=O)c1ccccc1)C(=O)OCC(=O)N1CCN(c2ccccc2)CC1 (stereo not drawn)	3	-3	·	5	·	·
CC(=O)Nc1ccc(Nc2cc(N(C)C)c3nonc3c2[N+](=O)[O-])cc1	-4	-8	·	8	·	·
Cc1ccc(S(=O)(=O)N2C[C@H]3n4c(=O)ccc(=O)n4C[C@H](OC(=O)NCC4CCCCC4)[C@@]3(O)C2)cc1	12	-11	·	26*	63*	45*
C#CCOCCOCCOCCNc1nc(N2CCOCC2)nc(N2CCN(C(=O)CCCCCCCCCCNC(=O)[C@H](CO)n3cc(CCCCCN)nn3)CC2)n1	-2	-7	·	4	·	·
CC(=O)Oc1ccc(C#C/C=C2\c3ccccc3C(=O)N2c2ccccc2)cc1	4	4	·	8	·	·
COC(=O)c1[nH]nc(C(=O)OC(C)(C)C)c1-c1ccccc1	-3	1	4	-2	·	·
NC(=O)C(C(=O)/C=C/c1ccc(Cl)cc1)=C1SCCS1	7	-7	·	34*	56*	34*
BrC(=C\c1ccccc1)/C=N/Nc1ccc2nncn2n1	2	9	·	11	·	·
COC(=O)C1CCN(C(=O)CN2C(=O)NC(CC(C)C)C2=O)CC1 (stereo not drawn)	-2	6	·	-3	·	·
O=C(O)CCCN1C(=O)/C(=C/c2cn(-c3ccccc3)nc2-c2cccs2)SC1=S	6	6	-8	37*	7	9
O=C1C=CC(=O)N1Cc1ccccc1	7	15	·	32*	4	2
COc1ccc(C(=O)C[C@@H]2OC[C@H](Cc3ccccc3)N2S(=O)(=O)c2ccc(C)cc2)cc1OC	-20	·	·	-1	·	·
Clc1cccc2c1Sc1ccccc1CC2N1CCNCC1 (stereo not drawn)	-3	-10	-5	31*	21	1
CCN(C(=O)CCc1nnc2ccc(NCc3ccco3)nn12)c1ccccc1	-16	-12	·	14	·	·
COCCCNC(=O)C[C@H]1C[C@H](C(=O)N2CCCCC2)[C@@]2(CCc3ccccc3)c3[nH]c4cc(-c5ccco5)ccc4c3CCN2C1=O	-2	-1	·	28*	12	26*
O=C(CCN1Cc2ccccc2C1)c1ccc2c(c1)OCCO2	-7	4	-3	16	·	·
Cc1ccc(-c2cc(C(=O)NCc3ccco3)c3ccccc3n2)o1	-13	0	-4	44*	16	30*
O=[N+]([O-])c1ccc(SNc2ccccc2)c([N+](=O)[O-])c1	1	-2	·	-7	·	·
COc1cccc(S(=O)(=O)N(C)C[C@@H]2Oc3cc(C#CCN(C)C)ccc3S(=O)(=O)N([C@H](C)CO)C[C@@H]2C)c1	8	-5	·	11	·	·
Cc1ccc(C(C#N)=Cc2ccc3c(c2)OCO3)cc1	-11	-3	·	-2	·	·
O=c1[nH]c(=S)[nH]c2c1[C@H](CCc1cccc(Cl)c1)O[C@H](C1CC1)C2	2	·	·	-9	·	·
COc1ccccc1N1CCNC(C)C1=O (stereo not drawn)	4	-1	·	57*	7	15*
SMILES	NOD2-RIPK2 inh	TLR9-MyD88 inh	TLR4-MyD88 BLA	ABHD5 PLIN5 PPI	ABHD5-PLIN5 conf	HNF4 counter
COc1ccc(C(C[N+](=O)[O-])c2c(C)cc3ccccn23)c(OC)c1 (stereo not drawn)	5	-1	·	30*	45*	29*
Cc1ccc(S(=O)(=O)Nc2c(C)n(C)n(-c3ccccc3)c2=O)cc1C(=O)OC(C)C(=O)c1ccccc1 (stereo not drawn)	5	-3	·	5	·	·
CN(C)C(N)=NCCC[C@H](N)C(=O)O	-6	10	·	5	·	·
CC1(C)Cc2c(C#N)c(NC3CCCCC3)nc(-c3ccco3)c2CO1	0	3	1	34*	33*	41*
CCCCn1nnnc1C(c1cccc2ccccc12)N1CCN(C/C=C/c2ccccc2)CC1 (stereo not drawn)	-11	·	·	9	·	·
O=C1Cc2ccccc2C(=O)N1Cc1cccc(Cl)c1	-10	7	·	2	·	·
Cc1cc(Sc2nnc(N)s2)c2ccccc2n1	6	-5	·	23*	38*	58*
CC(C)(C)C(=O)Nc1ccc(/C=C/C(=O)c2ccco2)cc1	7	10	·	37*	61*	44*
CCOC(=O)N1CCN(Cc2c(O)ccc3ccccc23)CC1	6	0	·	27*	51*	89*
C#CC(=O)N(c1ccc(OC)cc1OC)C(C(=O)NC1CCCC1)c1cccs1 (stereo not drawn)	2	-10	21	28*	40*	38*
Cc1ccc(S(=O)(=O)N(C(=O)c2ccco2)c2cc3sc(=O)oc3c3ccccc23)cc1	-10	-8	-3	31*	-18	109*
CCOC(=O)Nc1ccc(C(=O)/C=C/c2ccccc2)cc1	2	-3	·	42*	60*	44*
CC1CCN(S(=O)(=O)c2ccc(NC(=O)Cn3nnc(-c4ccccc4F)n3)cc2)CC1	1	11	-17	26*	41*	2
Cc1cccc(-n2cnc3c(c2=O)c2nc4ccccc4nc2n3Cc2ccco2)c1	-4	0	·	30*	47*	70*
O=C(Nc1ccc([N+](=O)[O-])cc1)c1ccc(S(=O)(=O)N2CCCC2)cc1	5	0	·	-6	·	·
Cc1cc2[nH]c(=O)c(=O)[nH]c2cc1S(=O)(=O)Nc1cccc(C)c1C	6	0	·	5	·	·
Cc1ccccc1C(=O)N1CCC(C(=O)Nc2ccc(S(=O)(=O)N3C(C)CCCC3C)cc2)CC1 (stereo not drawn)	4	2	·	-3	·	·
NC(=O)CSc1ncc(-c2ccc([N+](=O)[O-])cc2)[nH]1	3	0	-2	-2	·	·
Cc1ccccc1NC(=O)c1ccc(OCc2c(C)noc2C)cc1	-12	-15	·	2	·	·
Cc1ccc(S(=O)(=O)N2C(=O)[C@@H]3Cc4ccccc4CN3C2=O)cc1	-7	3	·	-4	·	·
COc1ccc2c(c1)/C(=N/N1C(=O)c3ccccc3C1=O)C(=O)N2	·	·	1	·	·	·
COc1ccc(S(=O)(=O)N(C(=O)C(C)C)c2ccc3oc(=O)sc3c2)cc1	-5	-6	-1	32*	-71	39*
COC1=CC(=O)C(C2CC(=O)c3c(O)cc(O)cc3O2)=CC1=O (stereo not drawn)	3	-6	·	29*	82*	93*
CC(C)(C)c1ccc(/C=C(\C#N)C(=O)NC2CC2)cc1	-4	·	·	28*	47*	35*
Oc1ccc(C[C@H]2CNCCN2CCCCC2CCCCC2)cc1	1	3	·	14	·	·
CC1(C)OC(=O)C=C[C@]2(C)[C@H]3CC[C@@]4(C)[C@H](c5ccoc5)OC(=O)[C@H]5O[C@]54[C@]3(C)C(=O)C[C@@H]12	-5	-4	·	4	·	·
